Hit rate of the full screen: of about 210,000 compounds, about 1,300 (0.62%) were called active.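 Rule for the calls: active = inhibition of 40% or more; inactive = the rest.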 The full list was thinned out, with actives kept by preference.
target: Kallikrein-5 (Homo sapiens) (UniProt Q9Y337); test: inhibition of kallikrein 5 (hK5) activity – biochemical, 1536-well, primary screen (AID 873); conditions: recombinant hK5, fluorogenic AMC substrate cleavage; at 5 µM; hits give high values;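 note: 0% = enzyme controls without compound and 100% = no-enzyme blanks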
Sequence (Q9Y337 67-293 limits assumed): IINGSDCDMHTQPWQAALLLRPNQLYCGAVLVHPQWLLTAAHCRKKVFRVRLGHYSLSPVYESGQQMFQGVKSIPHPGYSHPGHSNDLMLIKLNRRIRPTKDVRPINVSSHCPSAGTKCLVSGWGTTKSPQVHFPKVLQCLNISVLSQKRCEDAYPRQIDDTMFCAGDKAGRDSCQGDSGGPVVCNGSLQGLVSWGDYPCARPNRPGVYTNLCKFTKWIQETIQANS

Compound | inhibition
Cc1cc(=O)[nH]c(SCC(=O)Nc2ccc(Br)cc2)n1 | 2.46% (inactive)
COc1ccc(CCNC2=CC(=O)CC(C)(C)C2)cc1 | 0.99% (inactive)
O=C(Cc1ccccc1)N1N=C(c2ccncc2)CC1(O)C(F)(F)F (stereo unspecified) | -2.66% (inactive)
CCN(CC)c1ccc(/C=N/NC(=O)c2cnccn2)c(O)c1 | -3.69% (inactive)
O=C(Nc1ccccc1-c1nnn(CC(=O)N2CCN(c3ccccc3)CC2)n1)c1cccs1 | 8.06% (inactive)
Cc1oc(CC(C)C)c(CN2CCCC2)c1C(=O)O | 40.4% (active)
Cc1ccc(-c2csc(-c3cc(C)on3)n2)cc1 | 44.8% (active)
CC12COC3(C(=O)Nc4ccc(Cl)cn4)CC1CCC32C (stereo unspecified) | -6.22% (inactive)
COc1cccc2c(O)cc(=O)n(C)c12 | -13.9% (inactive)
O=C(Nc1ccc(S(=O)(=O)N2CCOCC2)cc1)c1ccc2ncsc2c1 | 6.27% (inactive)
Cc1nc(N)[nH]c(=O)c1Oc1cccc(C(F)(F)F)c1 | -0.74% (inactive)
O=C(CS(=O)(=O)c1cn(Cc2cccc(F)c2)c2ccccc12)N1CCCCC1 | -11.7% (inactive)
C=CCNC(=O)c1ccc2c3n(nc2c1)-c1ccc(C)cc1CO3 | 2.58% (inactive)
CCN1C(=O)/C(=c2\s/c(=C3\Sc4ccccc4N3C)c(=O)n2C)N(C)C1=S | 2.3% (inactive)
O=C(Nc1ccccc1)N1CCN(C2c3ccccc3-c3ccccc32)CC1 | 1.85% (inactive)
CC(C)(C)OC(=O)NCCCCCC(=O)N/N=C/c1coc2ccccc2c1=O | -0.18% (inactive)
COC(=O)CNc1nc(Cl)nc(N2CCC(C)CC2)n1 | -2.61% (inactive)
CSc1nc(-c2ccco2)nn1C(=O)CCc1ccccc1 | -9.9% (inactive)
Cc1ccc2c(N)c(C(=O)c3ccccc3)sc2n1 | 17.9% (inactive)
COc1cccc(NC(=O)c2ccc(S(=O)(=O)N(C)C)cc2)c1 | 58.8% (active)
Cc1cc(=O)oc2cc(OCC(=O)Nc3nnc(C4CC4)s3)ccc12 | 5.43% (inactive)
O=C(O)/C=C/c1cn(Cc2ccccc2)nc1-c1cccs1 | -5.27% (inactive)
C=CCN(C(=O)Nc1ccc2c(c1)nc(C)n2C)c1ccccc1 | 41% (active)
C[C@@H](NC(=O)OC(C)(C)C)c1nnc(S(=O)(=O)Cc2ccccc2)o1 | -1.93% (inactive)
COc1ccccc1C1CCN(c2ccc([N+](=O)[O-])cn2)CC1 | 0.29% (inactive)
C=CCOC(=O)C1=C(C)N=C2SCCC(=O)N2C1/C=C/c1ccccc1OC (stereo unspecified) | 1.43% (inactive)

Compound | inhibition
Cc1cccn2c(CNCC(C)Oc3cccnc3)c(C(=O)N3CCOCC3)nc12 (stereo unspecified) | -2.01% (inactive)
CNC(=O)NC(=O)C(C)N1CCN(C/C=C/c2ccccc2)CC1 (stereo unspecified) | -1.97% (inactive)
COc1ccc(OC)c(NC(=O)N[C@H](Cc2ccccc2)C(=O)NN)c1 | -9.7% (inactive)
Cc1cc(C(=O)NCCc2ccc(Cl)cc2)n(-c2ccccc2)n1 | 0.87% (inactive)
O=C(NN1C(=O)C2C3C=CC(C4CC34)C2C1=O)c1ccc(Cl)cc1 (stereo unspecified) | -4.1% (inactive)
OC(CNCc1ccc2c(c1)OCO2)COc1ccccc1 (stereo unspecified) | 2.06% (inactive)
C=C1CCN([C@H](C(=O)NCc2cc(OC)c(OC)c(OC)c2)C(C)C)S(=O)(=O)c2ccccc21 | 0.63% (inactive)
C=CCc1ccc(OCC(O)CN2CCN(Cc3ccccc3)CC2)c(OC)c1 (stereo unspecified) | -1.55% (inactive)
COc1ccc(C(C(=O)NC(C)(C)C)N(C(=O)Cn2nnc3ccccc32)c2ccc(C(C)=O)cc2)cc1O (stereo unspecified) | -4.08% (inactive)
Cc1coc2cc3oc(=O)c(CCC(=O)O)c(C)c3cc12 | -1.04% (inactive)
Cc1nc2ccccc2nc1N/N=C/c1ccc(O)cc1O | -20.8% (inactive)
CCOc1ccccc1NC(=O)Nc1cc(OC)ccc1OC | -0.87% (inactive)
N#C/C(=C/c1ccc(-c2ccccc2[N+](=O)[O-])o1)C(=O)NCCN1CCCCC1 | 1.64% (inactive)
C=CCNc1cnn(-c2ccc(C)cc2)c(=O)c1Cl | 58% (active)
O=C(Nc1ccc(Oc2ccccc2)cc1)c1ccco1 | 69.2% (active)
CC(C)=C(NC(=O)c1ccccc1)C(=O)N/N=C(\C)c1ccccc1O | 48.4% (active)
COc1ccc(-c2noc(-c3ccc(C)cc3)n2)cc1 | -5.34% (inactive)
Cc1ccnc(N2CCCC(C(=O)Nc3cc(F)ccc3C)C2)n1 (stereo unspecified) | -31.1% (inactive)
O=c1c2c3c(sc2n(CCN2CCCC2)c(=O)n1Cc1ccccc1)CCCCC3 | 8.67% (inactive)
CC1(C)CCSC(/C=C/c2ccccc2)=N1 | -4.94% (inactive)
O=C(Nc1ccccc1-c1ccccc1)c1cccs1 | 40% (active)
S=C(NCCc1ccccc1)Nc1ccccc1 | 2.79% (inactive)
O=C(CSc1nc2c(cnn2-c2ccc(F)cc2)c(=O)[nH]1)N1CCCCCC1 | 68.2% (active)
COc1cc(C(=O)N2C(=O)c3cccc(N)c3C2=O)cc(OC)c1OC | -10.2% (inactive)
CCOC(=O)/C(C#N)=C/c1cn(CCC(=O)O)nc1-c1ccc(Br)cc1 | 0.91% (inactive)
COc1ccc(NS(=O)(=O)c2ccc(N3CCOCC3)c(NC(=O)c3ccccc3Br)c2)cc1 | -3.92% (inactive)

Compound | inhibition
Cc1cccc(C)c1Nc1c(-c2ccccc2O)nc2ncccn12 | -0.27% (inactive)
COc1cccc(C2Nc3cccc4cccc(c34)N2)c1 | -0.21% (inactive)
O=C(O)c1ccc(NC(=O)C2CCCCC2)cc1 | -4.28% (inactive)
C=CCNC(=S)N/N=C/c1ccc(C)s1 | -12.8% (inactive)
COC(=O)Cn1cc(C(=O)c2cccs2)c2ccccc21 | 40.6% (active)
COCCNC(=O)Cn1cc(C(=O)c2cccs2)c2ccccc21 | -5.68% (inactive)
COc1ccc(CC2(CO)CCN(Cc3cnn(C)c3)CC2)cc1 | 5.76% (inactive)
COC(=O)c1scc(S(=O)(=O)C(C)(C)C)c1-n1cccc1 | -2.13% (inactive)
COc1ccc(C(=O)Nc2cccc(S(C)(=O)=O)c2)cc1 | 9.53% (inactive)
O=C(NCCOc1ccccc1)c1ccccc1 | -2.43% (inactive)
O=C(Nc1ccc(Cl)cc1)Nc1ccc(Oc2cccnc2)nc1 | 62.9% (active)
CCc1nc2sc(C(=O)O)c(N)c2c2c1CCCC2 | -8.59% (inactive)
CC(C)c1nc(SCC(=O)NC(=O)NC(C)(C)C)n[nH]1 | -0.71% (inactive)
O=C(Nc1nnc(COc2ccccc2)s1)Nc1ccccc1F | 0.25% (inactive)
O=C(CNC(=O)c1cc(=O)[nH]c2ccccc12)Nc1ccc(F)c(F)c1 | 5.97% (inactive)
CS(=O)(=O)n1nc(-c2ccco2)nc1N | -7.61% (inactive)
C=CCn1c(SCC(=O)c2ccc(Br)cc2)nnc1C(C)NC(=O)Cc1ccc(OC)cc1 (stereo unspecified) | 53% (active)
O=C(CSc1nnc(-c2cccnc2)n1Cc1ccco1)c1ccc(Cl)c(Cl)c1 | -11.9% (inactive)
C/C(=N\NC(=O)c1nc(C)cc(C)n1)c1ccccc1 | -8.77% (inactive)
COC(=O)C1=C(C)N=C2SC(C)C(=O)N2C1/C=C/c1ccccc1 (stereo unspecified) | 61.9% (active)
O=C(O)CCCC(=O)Nc1ccc(Oc2cccc(C(F)(F)F)c2)nc1 | -2.65% (inactive)
COc1ccc(C(=O)c2oc3ccc(Br)cc3c2NC(C)=O)cc1 | -25.1% (inactive)
O=C(OCN1C(=O)c2ccccc2C1=O)/C(=C\c1ccco1)NC(=O)c1ccccc1 | 41.6% (active)
O=C(O)CCCCCCCCCC[n+]1ccccc1 | -3.11% (inactive)
COc1cccc2c(C)c(C(=O)O)[nH]c12 | 90.6% (active)
O=C(Nc1ccccc1F)c1ccccc1-c1ccccc1 | -10.7% (inactive)

Compound | inhibition
Clc1ccc(-c2ncc3ccccn23)c(Cl)c1 | 2.07% (inactive)
O=C(CSc1nnc(-c2cccnc2)n1Cc1ccco1)c1ccc(Cl)cc1 | -15.7% (inactive)
C=CCN(c1ccccc1C(=O)NCC(=O)OCC)S(=O)(=O)c1ccc(C)cc1 | -3.06% (inactive)
COc1ccc(OC)c(-n2c(-c3ccn[nH]3)n[nH]c2=S)c1 | -4.85% (inactive)
NC(=O)Cc1ccc2sc(-c3ccccc3)nc2c1 | 29.8% (inactive)
Cc1ccccc1NC(=O)C(C)c1ccc(-c2ccccc2)c(F)c1 (stereo unspecified) | 1.97% (inactive)
COc1ccccc1N1CCN(CCCCOc2ccc(F)cc2)CC1 | 40.1% (active)
Cn1c2c(c(=O)n(C)c1=O)[C@@H]1c3c(ccc4ccccc34)OC[C@@H]1CO2 | 21.4% (inactive)
CCCOc1ccc(C(=O)NCCc2ccccc2)cc1 | -7.86% (inactive)
CCOc1ccccc1N1CN(Cc2ccccc2)CNC1=S | -6.7% (inactive)
CC(C)CNc1ncnc2c1cnn2Cc1ccc(Cl)cc1 | -1.93% (inactive)
C(=C\c1ccccc1)/CSc1nnc(-c2cccnc2)n1Cc1ccco1 | 59.8% (active)
COc1ccc(N2CCC(CNC(=S)Nc3c(C)cccc3C)C2)cc1 (stereo unspecified) | -0.97% (inactive)
COc1cc(NS(=O)(=O)c2ccccc2)ccc1-n1nc(C)cc1C | -1.07% (inactive)
CCCc1cc(-c2nc(-c3ccc(C)cc3)cs2)ccn1 | -10.9% (inactive)
CCc1cc(CNC(=O)CC2C(=O)NCCN2Cc2ccccc2C(F)(F)F)on1 (stereo unspecified) | -3.44% (inactive)
NC(=O)c1nsc(C(=O)N(CC(=O)NCc2ccc(F)cc2)Cc2ccco2)c1N | 69.4% (active)
Cc1nc2sc(C(=O)c3ccccc3)c(N)c2c2c1CCCC2 | 44% (active)
Cc1nc(N2CCCC2C(=O)O)c2oc3ccccc3c2n1 (stereo unspecified) | -6.49% (inactive)
CCn1c2ccccc2c2cc(CC(N)=O)ccc21 | 0.83% (inactive)
O=C(O)Cc1ccc(-c2ccccc2)cc1 | -3.86% (inactive)
Cc1cccc(NC(=S)NC23CN4CN(CN(C4)C2)C3)c1 | 44.6% (active)
CC12CN(NC(=O)c3ccc(Cl)cc3)C3(C#N)CC1CCC23C (stereo unspecified) | 78.4% (active)

Reference: PubChem BioAssay AID873 (PCMD, 2007)
